From PubChem BioAssay
Only some compounds are listed: those with a hit (about 2.5% of all), similar ones and a draw of the others.
Ecoli rRNA inh – reduced GFP signal of wild-type E. coli, primary screen, bacterial rRNA inhibitor project, GFP/RFP fluorescence, OD600, single point. E. coli WT GFP vs humanized-ribosome RFP mutants, 24 h; stronger effect = lower value; DMSO median 0, no signal -100. GFP signal change (wild-type ribosome), % (no concentration beside the values). 350,000 tested, 1.6% active. AID 720706, 2013;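 active = significant combined selectivity score with lowered wild-type GFP, culture density cut under 30%, mutant RFP and density less affected; inactive = any of these conditions unmet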
MLL AF4-AF9 inh – inhibitors of AF4 peptide binding to AF9, primary screen, biochemical, AlphaScreen, biotin-AF4 peptide, FLAG-AF9, single point; inhibition, % at 10 µM; Protein AF-9 (Homo sapiens), P42568; 350,000 tested, 0.47% active;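 active = every replicate reaching a set inhibition limit, whatever the replicate mean, cut at about 25% in these data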;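 also: 0% = plate neutral control median and 100% = total signal loss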
NSD2 HMT inh – NSD2 histone methyltransferase inhibitors, primary screen, biochemical, AlphaScreen, single concentration, set 2 | 310,000 tested, 0.54% active | NSD2 peptide methylation, 120 min | inhibition, % at 12.5 µM | Histone-lysine N-methyltransferase NSD2 (Homo sapiens), O96028; in the data active = inhibition above about 50%
Target sequence (O96028 whole entry, looked up): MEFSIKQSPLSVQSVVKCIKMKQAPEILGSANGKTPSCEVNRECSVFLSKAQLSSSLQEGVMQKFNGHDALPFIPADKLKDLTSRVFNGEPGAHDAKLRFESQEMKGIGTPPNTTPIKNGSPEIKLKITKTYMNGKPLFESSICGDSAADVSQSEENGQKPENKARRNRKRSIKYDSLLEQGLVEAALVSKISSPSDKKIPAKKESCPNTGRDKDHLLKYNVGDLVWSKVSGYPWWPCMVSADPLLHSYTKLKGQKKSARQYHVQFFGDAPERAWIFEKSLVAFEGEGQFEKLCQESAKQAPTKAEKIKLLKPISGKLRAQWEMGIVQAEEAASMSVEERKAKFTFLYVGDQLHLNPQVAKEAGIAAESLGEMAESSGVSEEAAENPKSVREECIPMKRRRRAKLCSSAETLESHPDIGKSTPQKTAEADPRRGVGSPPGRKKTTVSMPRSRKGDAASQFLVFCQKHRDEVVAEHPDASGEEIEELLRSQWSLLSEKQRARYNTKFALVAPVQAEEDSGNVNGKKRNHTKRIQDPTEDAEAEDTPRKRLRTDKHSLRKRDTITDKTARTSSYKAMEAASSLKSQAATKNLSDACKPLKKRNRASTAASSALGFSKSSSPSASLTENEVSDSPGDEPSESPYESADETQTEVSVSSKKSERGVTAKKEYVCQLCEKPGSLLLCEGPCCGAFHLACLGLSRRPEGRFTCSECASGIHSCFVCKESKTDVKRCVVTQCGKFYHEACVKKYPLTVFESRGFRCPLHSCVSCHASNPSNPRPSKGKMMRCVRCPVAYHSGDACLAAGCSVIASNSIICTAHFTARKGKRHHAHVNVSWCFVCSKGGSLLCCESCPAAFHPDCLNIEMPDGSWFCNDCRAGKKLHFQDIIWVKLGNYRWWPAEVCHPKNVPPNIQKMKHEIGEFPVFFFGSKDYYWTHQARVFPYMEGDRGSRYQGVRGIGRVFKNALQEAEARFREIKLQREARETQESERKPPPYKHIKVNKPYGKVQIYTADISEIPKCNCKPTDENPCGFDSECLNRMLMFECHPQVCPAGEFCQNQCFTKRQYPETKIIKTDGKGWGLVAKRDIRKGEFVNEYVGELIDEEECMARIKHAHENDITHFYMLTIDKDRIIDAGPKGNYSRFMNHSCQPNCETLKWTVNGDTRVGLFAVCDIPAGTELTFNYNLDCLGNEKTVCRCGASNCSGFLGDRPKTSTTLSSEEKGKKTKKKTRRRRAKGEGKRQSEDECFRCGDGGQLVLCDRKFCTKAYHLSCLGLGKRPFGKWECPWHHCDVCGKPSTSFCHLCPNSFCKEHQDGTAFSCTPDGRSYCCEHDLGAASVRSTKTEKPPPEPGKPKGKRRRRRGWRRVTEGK
RAD52 inh – RAD52 DNA annealing inhibitors, primary screen, biochemical, FRET, single point, set 2. DNA repair protein RAD52 homolog (Homo sapiens), P43351. recombinant RAD52 DNA annealing, FRET fluorescence. inhibition, % at 18.7 µM. 360,000 tested, 0.46% active. AID 651710, 2012;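 active = every replicate showing at least 50% inhibition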
CASP6 VEID inh – human caspase-6 inhibitors, primary screen, biochemical, VEID-R110 fluorescence, single point, set 2; P55212; purified caspase-6, Z-VEID-R110 cleavage fluorescence; 350,000 tested, 0.53% active; inhibition, % at 12.5 µM; AID 686996, 2013;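 active = mean inhibition across replicates at least about 35%, with every replicate also reaching that limit, limit read from the data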;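 also: 0% = median of neutral control wells and 100% = no fluorescence left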
An asterisk follows results filed as active; i = inactive; . = no result given.

SMILES	Ecoli rRNA inh	MLL AF4-AF9 inh	NSD2 HMT inh	RAD52 inh	CASP6 VEID inh
COc1ccc2c3c(n(C)c2c1)[C@@H](CO)NCC31CN(Cc2ccc(-c3ccccn3)cc2)C1	2	45*	.	96*	0
C[C@H](NC(=O)C[C@H]1CC[C@H]2[C@@H](COC[C@H](O)CN2Cc2ccc(C(F)(F)F)cc2)O1)c1ccccc1	-2	-1	.	7	2
COc1ccc(OC)c(NC(=O)Nc2nc(C(N)CCc3ccccc3)cs2)c1 (centres undefined)	-57	28*	23	-21	8
Cc1cccc(C)c1OCc1n[nH]c(=S)n1-c1ccccc1	-29*	-1	-1	0	-2
Cc1ccc(NC(=O)c2sc(N)nc2-c2ccc([N+](=O)[O-])cc2)c(C)c1	5	30*	-1	-12	0
Cc1ccc(S(=O)(=O)Oc2cccc(/C=N/Nc3ccc(C(=O)O)cc3)c2)cc1	-28*	0	8	-10	11
CCCn1c2ccccc2c2nnc(SCCN3CCOCC3)nc21	-14	0	-2	14	43*
COc1ccc(S(=O)(=O)Nc2ccc3c(c2)C(=O)N([C@H](C)CO)C[C@@H](C)[C@H](CN(C)C(=O)Nc2ccccc2)OCCCC[C@H](C)O3)cc1	-3	.	.	.	.
Cc1ccc(OCc2n[nH]c(=S)n2-c2ccccc2)cc1C	-23	-4	0	-16	-2
O=C(Nc1ccccc1)N1CCCCN2[C@H](C1)[C@H](c1ccc(-c3ccccc3F)cc1)[C@@H]2CO	-12	0	.	-1	3
COc1ccc(C2CC(=O)Oc3c(C(CCN4CCOCC4)c4cc(OC)c(OC)c(OC)c4)c(OC)cc(OC)c32)cc1 (centres undefined)	-8	18	.	-31	-2
COc1ccc(OC)c(-c2nnc3n2N=C(c2ccc(OC)c(OC)c2)CS3)c1	-19*	-1	.	-15	6
CCOC(=O)C1(CC2CCCCO2)CCN(C(=O)Nc2ccc(C(=O)OC)cc2)CC1 (centres undefined)	-19*	-4	2	-14	-1
COc1ccc(-c2cnc3c(c2)C(=O)N([C@H](C)CO)C[C@H](C)[C@H](CN(C)C(=O)CN(C)C)O3)cc1	-1	-3	.	-19	-1
C[C@@H]1CCCCO[C@@H](CN(C)C(=O)c2ccccc2)[C@H](C)CN([C@H](C)CO)C(=O)c2cc(NC(=O)Nc3ccc4c(c3)OCO4)ccc2O1	-1	1	.	-5	3
CCCC#Cc1ccc([C@@H]2[C@H](CO)N3C(=O)CN(S(=O)(=O)c4ccccc4C)C[C@@H]23)cc1	1	0	.	-6	-5
OC[C@H]1[C@@H](c2ccc(C#CC3CCCC3)cc2)[C@@H]2CN(CCC(F)(F)F)CCCCN12	-58	22	.	9	2
COCC(=O)N(C)C[C@@H]1Oc2cc(-c3cccnc3)ccc2S(=O)(=O)N([C@H](C)CO)C[C@H]1C	-2	2	.	0	-2
COc1cccc(OCc2cc(C(=O)NCc3ccc4c(c3)OCO4)no2)c1	-33*	-7	23	-7	-1
C[C@@H]1CCCCO[C@H](CN(C)C(=O)C2CCCCC2)[C@H](C)CN([C@@H](C)CO)C(=O)c2cc(NC(=O)c3ccncc3)ccc2O1	-8	0	.	8	1
CCOC(=O)Cc1csc(NC(=O)Nc2cccc(OC)c2)n1	-29*	0	-1	-7	5
CC(CNCCCn1cnc2c(OCc3ccccc3)ncnc21)c1ccccc1 (centres undefined)	-17*	3	.	-17	-2
C[C@H]1CN([C@@H](C)CO)C(=O)c2cccc(NS(=O)(=O)c3ccccc3)c2O[C@@H]1CN(C)Cc1ccncc1	-2	0	.	-6	3
CCOc1ccccc1NC(=O)c1cccc(NC(=O)c2cccnc2)c1	.	.	0	.	.
CC(=O)c1sc(-c2ccc(Cl)cc2)cc1N	-30*	.	-2	-3	2
CCS(=O)(=O)N1CCC2(CC1)CN(S(=O)(=O)c1ccccc1)[C@@H](CO)c1c2c2ccc(OC)cc2n1C	-5	-3	.	17	.
O=C(/C=C/c1ccco1)OCC(=O)N1CCCCC1	14	-3	4	-17	50*
